Drawing on PubChem BioAssay (NCATS), this text covers outcome, Potency and max response for four molecules.

A number with no mark means an inactive call. Records with an inconclusive call do not appear. The source made the active and inactive calls. Calls come from the whole dose curve; as a rule, active = well fitted curve in the direction sought with a large enough effect; inconclusive = small, poorly fitted or top-dose-only effect, or another doubt; inactive = no such curve, though single readings can be large; an effect the other way counts as inactive or inconclusive.

Assay [1] deals with Cytochrome P450 2C19 (Homo sapiens) (UniProt P33261). The assay can be described thus: qHTS for inhibitors of CYP2C19 against the NCATS DSHEA and TCM libraries (AID 1919974). Note: % is set by controls: 0 for no effect and ±100 for the full control effect. In short, it runs like this: (§1)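 Substances were tested against enzyme with a pro-luciferin substrate; minus-enzyme wells served as background. After NADPH-initiated oxidation (30-45 min, RT), light was generated with P450-Glo reagent.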
(Quantitative high-throughput screening tests each substance at several concentrations.)

The nature of assay [2]: KB-3-1 P-gp reporter qHTS against the NCATS DSHEA and TCM libraries (AID 1919975). Note: 0% is about no effect. In short, it runs like this:
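Parental KB-3-1 cells, 500 cells/well, in DMEM with 10% FBS, exposed 72 h at 37 C to compounds in concentration-response. Viability read by CellTiter-Glo luminescence after 30 min at room temperature.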

For assay [3], the target named is Cytochrome P450 1A2 (Homo sapiens) (UniProt P05177). In words: qHTS for inhibitors of CYPIA2 against the NCATS DSHEA and TCM libraries (AID 1919976). Note: potency is the fitted concentration of half-maximal effect. The method in brief:
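Luminescence read-out: pro-luciferin converted to D-luciferin by CYP1A2, detected with P450-Glo reagent after 30 min RT. Enzyme plus substrate got compounds for 15 min RT; NADPH regeneration solution (final 1x) started a 30-45 min reaction, light-protected.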

A short description of assay [4]: qHTS Counterscreen for compound interference against the NCATS DSHEA and TCM libraries (AID 1919978).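 Note: compounds preincubated with 1 µM D-luciferin or buffer before detection reagent; % of control where 0% means no effect.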 The following applies: firefly luciferase detection reagent interference, luminescence. In short, it runs like this: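 Firefly luciferase detection reagent was added after compounds (19.5 nM–39.8 uM final) had been incubated 15 min at room temperature with 1 uM D-luciferin or with 100 mM phosphate buffer alone. Luminescence was read after 30 min at room temperature.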

A short description of assay [5]: Dual reporter qHTS for agonist of Pregnane X Receptor (hPXR) against the NCATS DSHEA and TCM libraries: Fluorescence readout (AID 1920058). Note: 0% is about no effect. In short, it runs like this: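 Fluorescence read-out for cell viability: CellTiter-Fluor, 1 h at 37 °C, Ex/Em 405/540 nm. This followed ~24 h treatment of hPXR-Luc HepG2 cells with substances in agonist mode.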
Assay [6] concerns the target Nuclear receptor subfamily 1 group I member 2 (Homo sapiens) (UniProt O75469). In words: Dual reporter qHTS for antagonist of Pregnane X Receptor (hPXR) against the NCATS DSHEA and TCM libraries: Luminescence Readout (AID 1920060).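 Note: HepG2 cells carrying hPXR luciferase reporter stimulated with rifampicin at 2 µM; 0% is about no effect.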 In short, it runs like this: (§2)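 Antagonist mode: rifampicin 2 uM final co-added with compounds to hPXR-LucHepG2 cells for 24 h at 37C. Viability by CellTiter-Fluor, Ex/Em 405/540 nm, 1 h; reporter by ONE-Glo luminescence.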

The nature of assay [7]: Dual reporter qHTS for antagonist of Pregnane X Receptor (hPXR) against the NCATS DSHEA and TCM libraries: Fluorescence Readout (AID 1920061). Note: 0% is about no effect. In short, it runs like this: as §2
Assay [8] addresses Cytochrome P450 2C9 (Homo sapiens) (UniProt P11712). In words: qHTS for inhibitors of CYP2C9 against the NCATS DSHEA and TCM libraries (AID 1919973). Note: potency is the fitted concentration of half-maximal effect. The method in brief: as §1
The target of assay [9] is Nuclear receptor subfamily 1 group I member 2 (Homo sapiens) (UniProt O75469). In words: Dual reporter qHTS for agonist of Pregnane X Receptor (hPXR) against the NCATS DSHEA and TCM libraries: Luminescence readout (AID 1920059). Note: 0% is about no effect. The source says: Assay Development and Screening Technology Laboratory (ADST)
National Center for Advancing Translational Sciences (NCATS), Rockville, MD
National Institute of Health (NIH), Bethesda, Maryland
Dietary Supplements and Natural Products have minor oversight of their safety and efficacy. We assembled a collection of Dietary Supplements and Natural Products (DSNP) as well as Traditional Chinese Medicinal (TCM) Plant extracts, which were screened against an in vitro panel of assays, including a liver cytochrome p450 enzyme panel, CAR/PXR signaling pathways, and P-gp transporter assays, to assess their activity. This pipeline facilitated the interrogation of Natural Product-Drug Interaction (NaPDI) through prominent metabolizing pathways. In addition, we compared the activity profiles of the DSNP/TCM substances with those of an approved drug collection. […] Overall, we highlight four significant bioactivity profiles (measured by p-values) as examples of this prediction. […] To profile potential P-gp activity, a differential cell viability was measured against two cell lines: a parental KB-3-1 human cervical adenocarcinoma cell line and the drug-resistant subline KB-8-5-11 that overexpresses P-gp. […]
8; Read; Fluorescence; ViewLux plate reader. […]
11; Read; Luminescence; ViewLux plate reader. […]

Assay [10] addresses Cytochrome P450 2D6 (Homo sapiens) (UniProt P10635). The assay can be described thus: qHTS for inhibitors of CYP2D6 against the NCATS DSHEA and TCM libraries (AID 1919972). Note: % is set by controls: 0 for no effect and ±100 for the full control effect. In short, it runs like this: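 qHTS, concentration–response format with most substances from 19.5 nM. CYP2D6 + pro-luciferin substrate, 15 min with compound, then 1x NADPH regen, 30–45 min RT dark. Glo detection 30 min, luminescence. Quinidine control.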

Sequence of Cytochrome P450 1A2 (Homo sapiens) (P05177 whole entry, looked up): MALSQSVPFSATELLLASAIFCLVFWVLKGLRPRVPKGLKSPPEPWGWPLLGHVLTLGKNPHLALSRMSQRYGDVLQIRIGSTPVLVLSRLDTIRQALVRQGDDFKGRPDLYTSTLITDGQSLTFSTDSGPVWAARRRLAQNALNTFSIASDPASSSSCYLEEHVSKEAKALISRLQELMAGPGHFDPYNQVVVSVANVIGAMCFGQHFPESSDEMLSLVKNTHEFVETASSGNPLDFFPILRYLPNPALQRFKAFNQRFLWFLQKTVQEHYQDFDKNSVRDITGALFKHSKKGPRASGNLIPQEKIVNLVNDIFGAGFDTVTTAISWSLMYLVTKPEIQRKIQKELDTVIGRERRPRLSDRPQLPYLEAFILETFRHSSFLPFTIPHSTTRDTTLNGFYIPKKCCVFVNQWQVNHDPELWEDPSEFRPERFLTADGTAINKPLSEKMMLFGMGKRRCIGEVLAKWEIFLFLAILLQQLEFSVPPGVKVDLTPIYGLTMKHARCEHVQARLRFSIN
Sequence of Nuclear receptor subfamily 1 group I member 2 (Homo sapiens) (O75469 whole entry, looked up): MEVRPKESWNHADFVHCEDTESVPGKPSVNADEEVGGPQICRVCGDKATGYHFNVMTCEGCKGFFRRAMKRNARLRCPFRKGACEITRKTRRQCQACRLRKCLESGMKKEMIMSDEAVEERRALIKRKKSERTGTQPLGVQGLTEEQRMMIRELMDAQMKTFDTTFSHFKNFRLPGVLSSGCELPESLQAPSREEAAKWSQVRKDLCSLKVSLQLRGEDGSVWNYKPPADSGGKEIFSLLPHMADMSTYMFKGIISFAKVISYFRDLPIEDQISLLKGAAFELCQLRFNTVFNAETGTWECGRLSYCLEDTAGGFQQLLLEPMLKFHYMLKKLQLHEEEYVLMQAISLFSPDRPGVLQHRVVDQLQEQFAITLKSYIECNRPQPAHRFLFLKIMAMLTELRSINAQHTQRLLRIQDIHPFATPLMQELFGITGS
Sequence of Cytochrome P450 2C19 (Homo sapiens) (P33261 whole entry, looked up): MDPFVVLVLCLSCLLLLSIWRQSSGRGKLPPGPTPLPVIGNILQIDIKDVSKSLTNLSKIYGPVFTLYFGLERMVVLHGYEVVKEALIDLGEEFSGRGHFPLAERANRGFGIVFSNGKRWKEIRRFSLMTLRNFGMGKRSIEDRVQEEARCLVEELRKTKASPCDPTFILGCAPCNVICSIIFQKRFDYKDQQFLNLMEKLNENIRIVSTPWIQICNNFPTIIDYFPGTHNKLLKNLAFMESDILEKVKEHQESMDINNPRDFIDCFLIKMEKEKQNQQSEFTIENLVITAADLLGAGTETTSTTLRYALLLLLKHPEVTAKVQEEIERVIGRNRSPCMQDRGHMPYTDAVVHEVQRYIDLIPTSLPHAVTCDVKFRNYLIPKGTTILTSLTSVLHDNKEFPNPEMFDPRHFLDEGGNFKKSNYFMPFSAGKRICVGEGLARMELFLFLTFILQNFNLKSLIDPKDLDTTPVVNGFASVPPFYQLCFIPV
Sequence of Cytochrome P450 2C9 (Homo sapiens) (P11712 whole entry, looked up): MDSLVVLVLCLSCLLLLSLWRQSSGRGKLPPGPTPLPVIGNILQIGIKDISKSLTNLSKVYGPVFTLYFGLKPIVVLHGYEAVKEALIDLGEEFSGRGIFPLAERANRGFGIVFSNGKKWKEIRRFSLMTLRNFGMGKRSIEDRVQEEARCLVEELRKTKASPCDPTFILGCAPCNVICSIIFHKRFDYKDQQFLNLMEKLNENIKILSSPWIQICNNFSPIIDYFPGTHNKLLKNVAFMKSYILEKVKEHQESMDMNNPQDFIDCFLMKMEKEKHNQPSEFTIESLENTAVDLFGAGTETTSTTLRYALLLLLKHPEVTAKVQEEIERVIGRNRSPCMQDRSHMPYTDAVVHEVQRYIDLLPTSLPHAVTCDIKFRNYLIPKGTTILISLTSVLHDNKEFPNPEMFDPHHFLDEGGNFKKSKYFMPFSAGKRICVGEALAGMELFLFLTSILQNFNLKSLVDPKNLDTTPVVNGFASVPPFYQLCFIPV
Sequence of Cytochrome P450 2D6 (Homo sapiens) (P10635 whole entry, looked up): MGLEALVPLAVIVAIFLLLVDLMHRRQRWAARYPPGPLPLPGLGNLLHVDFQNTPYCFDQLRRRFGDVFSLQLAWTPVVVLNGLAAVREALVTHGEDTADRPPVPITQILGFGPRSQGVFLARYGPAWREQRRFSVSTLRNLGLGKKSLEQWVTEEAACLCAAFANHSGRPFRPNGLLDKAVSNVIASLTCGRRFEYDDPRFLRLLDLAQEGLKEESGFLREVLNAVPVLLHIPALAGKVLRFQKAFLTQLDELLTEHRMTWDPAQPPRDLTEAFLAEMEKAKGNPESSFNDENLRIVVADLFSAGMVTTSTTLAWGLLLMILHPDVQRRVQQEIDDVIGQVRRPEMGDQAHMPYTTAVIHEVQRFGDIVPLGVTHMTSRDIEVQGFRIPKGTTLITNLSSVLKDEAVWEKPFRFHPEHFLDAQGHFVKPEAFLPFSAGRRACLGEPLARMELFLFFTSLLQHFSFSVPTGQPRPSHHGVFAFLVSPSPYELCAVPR

Regarding `C[C@@]12C[C@@]3(O)O[C@@H](O1)[C@]1(COC(=O)c4ccccc4)[C@@H]3C[C@@]12O[C@@H]1O[C@H](CO)[C@@H](O)[C@H](O)[C@@H]1O`, the molecule was called inactive in assay [1], in assay [2], in [5], in assay [6] and in [7]. The Potency entry in assay [3] is “inactive”. In addition, in assay [4], the max response is 0.508%.
Consider `O=C1c2c(O)cccc2[C@@H]([C@@H]2O[C@H](CO)[C@@H](O)[C@H](O)[C@H]2O)c2cc(CO)cc(O)c21`, for which the Potency in assay [8] is 11.2 µM (active). For the same molecule, the molecule was called inactive in assay [1], in [2], in assay [5], in [9], in assay [6] and in assay [7]. Moreover, the max response in assay [4] is -13.5%.
As to `COc1ccc(C(C)=O)c(O)c1`, the result in [10], in [2], in [5], in assay [9], in [6] and in assay [7] was inactive. Also, the Potency in [3] is 15.8 µM (active). The max response in assay [4] was 3.21%.
With `C=C(C)[C@@H]1CC[C@]2(C(=O)O)CC[C@]3(C)[C@H](CC[C@@H]4[C@@]5(C)CC[C@H](O)C(C)(C)[C@@H]5CC[C@]43C)[C@@H]12`, the call in assay [10], in assay [1], in assay [5] and in assay [7] was inactive. For the same molecule, the Potency entry in [8] and in [3] was “inactive” each time. In assay [4], the max response was 1.9%.
